From PubChem BioAssay (NCATS)
Records with an inconclusive call do not appear. The source made the active and inactive calls. Unless noted, calls follow the shape of the dose curve; as a rule, active = well fitted curve in the direction sought with a large enough effect; inconclusive = small, poorly fitted or top-dose-only effect, or another doubt; inactive = no such curve, though single readings can be large; an effect the other way counts as inactive or inconclusive.

Key:
[1] = qHTS for differential inhibitors of proliferation of Plasmodium falciparum line GB4 (AID 1816); conditions: Potency: Plasmodium falciparum GB4 proliferation inhibition;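 also: parasite growth measured after 72 h incubation; 0% = vehicle DMSO and -100% = reference inhibitor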
[2] = qHTS for differential inhibitors of proliferation of Plasmodium falciparum line 3D7 (AID 1876);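 also: parasite growth measured after three days of culture; 0% = vehicle wells and -100% = reference inhibitor wells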
[3] = qHTS for differential inhibitors of proliferation of Plasmodium falciparum line D10 (AID 1877);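 also: parasites grown with compound for 72 h before DNA staining; plate controls were vehicle wells for no effect and reference inhibitor wells for full effect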
[4] = qHTS for differential inhibitors of proliferation of Plasmodium falciparum line W2 (AID 1883); conditions: Potency: Plasmodium falciparum W2 proliferation inhibition;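 also: parasites grown with compound for 72 h before lysis and staining; 0% = vehicle wells and -100% = control inhibitor wells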
[5] = qHTS for differential inhibitors of proliferation of Plasmodium falciparum line HB3 (AID 1886); conditions: Potency: Plasmodium falciparum HB3 proliferation inhibition;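 also: parasites grown with compound for 72 h before SYBR Green readout; plate controls were vehicle for no effect and reference inhibitor for full effect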
[6] = qHTS Assay for Modulators of Human Peripheral Myelin Protein 22 (PMP22) Expression/Activity (AID 1967; active = well fitted curve in the direction sought with a large enough effect in the signal ratio; the % refers to the signal ratio;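 also: 0% = untreated cells and 100% end not stated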)
Outline: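 Quantitative HTS in a mouse Schwann cell line expressing dual click beetle luciferases: Pmp22 promoter (green) and control EF-alpha promoter (red). After 24h treatment, corrected green/red signal ratio gave %Activity relative to untreated cells.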

[7] = molecular target: Ferritin light chain (Equus caballus) (UniProt P02791); experiment: qHTS Validation Assay for Identification of Novel General Anesthetics (AID 2323); also: series mostly up to about 77 µM; % is scaled to controls: 0 for no effect and ±100 for the full control effect
Chain of Ferritin light chain (Equus caballus) (P02791 2-175 limits assumed): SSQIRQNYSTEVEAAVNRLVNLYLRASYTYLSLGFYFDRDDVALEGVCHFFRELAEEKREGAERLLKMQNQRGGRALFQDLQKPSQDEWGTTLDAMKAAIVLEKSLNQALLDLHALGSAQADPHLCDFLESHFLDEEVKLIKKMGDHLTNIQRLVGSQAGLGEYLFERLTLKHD
Outline: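 Apoferritin from horse spleen (10 uM) was mixed with 1-aminoanthracene at 50% saturation in PBS, then compounds were added. After 10 min at room temperature, fluorescence was read (ex 380 nm, em 535 nm) and normalized to free-probe and complex controls.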

[8] = molecular target: ATP-dependent DNA helicase Q1 (Homo sapiens) (UniProt P46063); experiment: qHTS Validation Assay for Inhibitors of RecQ-Like Dna Helicase 1 (RECQ1) (AID 2353);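 also: plate controls were DMSO vehicle for no effect and enzyme-free control for full effect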
Chain of ATP-dependent DNA helicase Q1 (Homo sapiens) (P46063 whole entry, looked up): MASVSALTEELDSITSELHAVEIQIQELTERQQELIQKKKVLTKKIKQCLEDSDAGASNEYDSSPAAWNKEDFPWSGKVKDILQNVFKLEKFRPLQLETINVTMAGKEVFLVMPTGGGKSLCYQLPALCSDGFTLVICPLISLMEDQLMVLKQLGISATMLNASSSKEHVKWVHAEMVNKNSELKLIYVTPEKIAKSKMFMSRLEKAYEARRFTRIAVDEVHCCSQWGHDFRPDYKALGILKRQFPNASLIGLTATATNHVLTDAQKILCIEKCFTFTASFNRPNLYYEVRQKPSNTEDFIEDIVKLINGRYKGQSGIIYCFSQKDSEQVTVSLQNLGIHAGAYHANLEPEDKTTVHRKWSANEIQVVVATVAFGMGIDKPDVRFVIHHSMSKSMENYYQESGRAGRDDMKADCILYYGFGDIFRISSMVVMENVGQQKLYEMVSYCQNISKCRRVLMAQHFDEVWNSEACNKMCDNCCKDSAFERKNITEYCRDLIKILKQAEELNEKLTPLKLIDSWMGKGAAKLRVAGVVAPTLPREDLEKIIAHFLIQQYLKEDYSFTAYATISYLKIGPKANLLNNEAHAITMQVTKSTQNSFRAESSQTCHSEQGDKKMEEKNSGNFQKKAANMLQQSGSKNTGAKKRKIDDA
Outline: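 50 nM RECQ1T1 preincubated 15 min with compound in Tris pH 8.0 buffer with MgCl2, DTT, Tween-20 and 2.5 ug/ml poly(dI-dC); started with 200 nM TAMRA/BHQ-2 forked duplex and 2 mM ATP. Unwinding read as fluorescence (525/598 nm), two reads 2 h apart.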

[9] = molecular target: RecQ-like DNA helicase BLM (Homo sapiens) (UniProt P54132); experiment: qHTS Validation Assay for Inhibitors of Bloom's syndrome helicase (BLM) (AID 2364);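 also: plate controls were DMSO vehicle for no effect and enzyme-free control for full effect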
Outline: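 BLM 50 nM in 25 mM Tris-HCl pH 8.0, 5 mM NaCl, 2 mM MgCl2, 1 mM DTT, 0.01% Tween-20, 2.5 ug/ml poly(dI-dC); 15 min cpd preinc, RT. Start: 200 nM forked DNA + 2 mM ATP (final). TAMRA read, 2 reads 2 h apart.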

[10] = Validation screen for small molecules that induce DNA re-replication in MCF 10A normal breast cells (AID 463097); also: 0% is about no effect; nearly all actives have a fitted effect of over 60% in size
Outline: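 DNA re-replication was detected as a rise in nuclei with elevated Hoechst fluorescence after a 48 hr compound exposure of MCF 10A cells at 37 C.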

[11] = Quantitative high throughput screen for delayed death inhibitors of the malarial parasite plastid, 96 hour incubation (AID 488745); also: series mostly up to about 29 µM; % is scaled to controls: 0 for no effect and ±100 for the full control effect; nearly all actives have a fitted effect of over 70% in size
Outline: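 P. falciparum carrying an integrated firefly luciferase reporter, grown in erythrocytes (2% hematocrit, 0.1% parasitemia final) in RPMI 1640/0.5% Albumax, was exposed to compound for 96 h (two generations) at 37 C, 5% CO2. Luminescence decrease indicated growth inhibition.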

[12] = Quantitative high throughput screen for delayed death inhibitors of the malarial parasite plastid, 48 hour incubation (AID 488752); also: % is scaled to controls: 0 for no effect and ±100 for the full control effect; nearly all actives have a fitted effect of over 65% in size
Outline: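 Erythrocytes infected with P. falciparum carrying an integrated firefly luciferase reporter (2% hematocrit, 0.1% parasitemia final) were exposed to compounds in RPMI 1640/0.5% Albumax for 48 h at 37 C, 5% CO2. Growth inhibition was scored as reduced luminescence.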

[13] = molecular target: M-phase phosphoprotein 8 (Homo sapiens) (UniProt Q99549); experiment: qHTS Validation Assay for Inhibitors for MPP8 Chromodomain Interactions with Methylated Histone Tails (AID 488949);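 also: AlphaScreen signal from MPP8 chromodomain bound to biotinylated H3K9me3 peptide; top concentration of the series differs between compounds; % is scaled to controls: 0 for no effect and ±100 for the full control effect; nearly all actives have a fitted effect of over 55% in size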
Chain of M-phase phosphoprotein 8 (Homo sapiens) (Q99549 whole entry, looked up): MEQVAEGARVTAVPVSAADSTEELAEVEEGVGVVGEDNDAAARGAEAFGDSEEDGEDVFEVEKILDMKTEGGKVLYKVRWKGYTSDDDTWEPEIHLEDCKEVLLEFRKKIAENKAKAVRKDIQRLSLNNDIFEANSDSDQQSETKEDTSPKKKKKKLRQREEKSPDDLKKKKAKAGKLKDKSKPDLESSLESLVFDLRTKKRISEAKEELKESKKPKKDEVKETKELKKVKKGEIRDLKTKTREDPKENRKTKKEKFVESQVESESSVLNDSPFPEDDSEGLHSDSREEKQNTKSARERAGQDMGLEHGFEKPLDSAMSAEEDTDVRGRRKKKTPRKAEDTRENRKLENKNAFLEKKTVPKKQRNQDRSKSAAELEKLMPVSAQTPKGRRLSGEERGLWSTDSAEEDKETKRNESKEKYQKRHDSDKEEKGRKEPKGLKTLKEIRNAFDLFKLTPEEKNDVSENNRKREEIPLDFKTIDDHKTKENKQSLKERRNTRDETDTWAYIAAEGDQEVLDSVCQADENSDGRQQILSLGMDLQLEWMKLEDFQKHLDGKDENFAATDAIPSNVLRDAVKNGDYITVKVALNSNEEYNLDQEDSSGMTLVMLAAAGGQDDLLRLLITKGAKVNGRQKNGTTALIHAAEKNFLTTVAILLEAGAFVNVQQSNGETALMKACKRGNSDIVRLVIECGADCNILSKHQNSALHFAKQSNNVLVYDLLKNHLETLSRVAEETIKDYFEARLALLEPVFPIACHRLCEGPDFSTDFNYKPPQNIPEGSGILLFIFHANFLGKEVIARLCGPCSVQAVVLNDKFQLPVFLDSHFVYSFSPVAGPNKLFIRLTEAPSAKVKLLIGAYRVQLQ
Outline: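 Disruption of the preformed MPP8–trimethyl-H3K9 peptide complex (both 50 nM, 30 min, RT) is measured after 30 min compound exposure, using AlphaScreen proximity beads; aurintricarboxylic acid titration serves as plate control.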

[14] = molecular target: Transient receptor potential cation channel subfamily V member 1 (Homo sapiens) (UniProt Q8NER1); experiment: HTS Assay for Compounds that Act as Enhancers of the Vanilloid Receptor 1 (AID 488979); also: 0% is about no effect
Chain of Transient receptor potential cation channel subfamily V member 1 (Homo sapiens) (Q8NER1 whole entry, looked up): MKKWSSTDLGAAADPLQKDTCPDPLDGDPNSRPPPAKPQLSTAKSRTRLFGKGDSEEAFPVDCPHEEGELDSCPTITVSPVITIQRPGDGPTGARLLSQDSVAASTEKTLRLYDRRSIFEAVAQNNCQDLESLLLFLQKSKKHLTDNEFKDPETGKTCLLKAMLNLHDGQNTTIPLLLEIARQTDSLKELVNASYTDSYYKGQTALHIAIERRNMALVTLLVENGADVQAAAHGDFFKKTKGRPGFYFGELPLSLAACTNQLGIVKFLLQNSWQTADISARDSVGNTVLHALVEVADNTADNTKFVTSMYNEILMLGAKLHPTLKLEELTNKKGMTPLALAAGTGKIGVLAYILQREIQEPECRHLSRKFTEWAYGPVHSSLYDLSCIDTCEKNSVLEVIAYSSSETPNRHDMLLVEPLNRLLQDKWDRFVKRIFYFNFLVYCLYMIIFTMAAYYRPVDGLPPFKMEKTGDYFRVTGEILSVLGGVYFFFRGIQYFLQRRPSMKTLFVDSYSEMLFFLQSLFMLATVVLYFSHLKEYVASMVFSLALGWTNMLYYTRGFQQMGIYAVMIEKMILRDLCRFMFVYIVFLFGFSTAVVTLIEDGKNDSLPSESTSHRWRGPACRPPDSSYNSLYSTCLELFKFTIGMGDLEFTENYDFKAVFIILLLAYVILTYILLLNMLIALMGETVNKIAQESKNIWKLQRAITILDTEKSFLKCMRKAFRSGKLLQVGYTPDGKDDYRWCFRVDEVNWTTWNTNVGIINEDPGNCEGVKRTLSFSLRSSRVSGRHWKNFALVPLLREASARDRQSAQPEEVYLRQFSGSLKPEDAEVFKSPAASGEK
Outline: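 TRPV1-expressing cells loaded with Fluo-8 calcium dye; compounds added and calcium influx read kinetically for 3 min (agonist phase), then capsaicin at EC20 added and read 2 min more for enhancement. Fluorescence ex 480/em 520 nm.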

[15] = molecular target: Thyrotropin receptor (Homo sapiens) (UniProt P16473); experiment: qHTS Assay for Antagonists of the Thyroid Stimulating Hormone Receptor (AID 488980); also: series mostly up to about 58 µM; 0% is about no effect
Chain of Thyrotropin receptor (Homo sapiens) (P16473 whole entry, looked up): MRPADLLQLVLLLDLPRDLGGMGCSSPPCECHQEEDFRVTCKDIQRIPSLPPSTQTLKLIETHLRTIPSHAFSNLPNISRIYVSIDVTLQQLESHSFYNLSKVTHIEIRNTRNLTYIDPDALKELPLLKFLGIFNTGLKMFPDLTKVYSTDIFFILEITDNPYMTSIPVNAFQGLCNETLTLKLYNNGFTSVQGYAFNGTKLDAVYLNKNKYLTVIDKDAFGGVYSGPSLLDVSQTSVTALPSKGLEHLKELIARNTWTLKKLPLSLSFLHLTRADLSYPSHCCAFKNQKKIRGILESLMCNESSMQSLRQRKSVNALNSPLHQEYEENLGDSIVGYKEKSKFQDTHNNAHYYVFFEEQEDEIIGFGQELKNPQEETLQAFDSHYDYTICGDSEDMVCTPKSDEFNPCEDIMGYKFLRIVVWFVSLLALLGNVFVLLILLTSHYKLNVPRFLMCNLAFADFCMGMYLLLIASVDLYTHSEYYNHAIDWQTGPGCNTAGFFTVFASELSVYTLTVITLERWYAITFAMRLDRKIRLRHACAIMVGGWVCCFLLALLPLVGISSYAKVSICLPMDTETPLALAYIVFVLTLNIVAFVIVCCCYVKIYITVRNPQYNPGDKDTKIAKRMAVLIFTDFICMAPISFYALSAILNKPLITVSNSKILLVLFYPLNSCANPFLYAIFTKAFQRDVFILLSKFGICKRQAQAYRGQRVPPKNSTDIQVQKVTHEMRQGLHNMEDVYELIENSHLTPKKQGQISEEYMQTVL
Outline: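 Cells expressing human TSHR (HEK293) are dispensed in HBSS/HEPES containing 70 uM RO 20-1724, compound is added, then TSH at EC80 (4 nM final). Antibody in lysis buffer follows, 30 minutes at room temperature before HTRF detection.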

[16] = molecular target: Thyrotropin-releasing hormone receptor (Homo sapiens) (UniProt P34981); experiment: qHTS for Small Molecule Agonists and Allosteric Enhancers of Human TRH Receptor: Validation Screen for Agonists (AID 493127;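 active = calcium activation more than 3 SD above the typical response in the agonist read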;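 also: intracellular calcium rise by fluo-8 fluorescence before TRH EC20 addition; 0% is about no effect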); conditions: TRH receptor agonist cell assay; at 2 µM; active compounds read high
Outline: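 TRHR-expressing cells were plated overnight in serum-containing medium, then loaded with fluo-8 calcium dye at room temperature for 30 min–1.5 h. After a 10 s baseline, compound was pin-transferred and calcium fluorescence (ex 480/em 530) read kinetically for agonist response.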

[17] = molecular target: Galactokinase (Homo sapiens) (UniProt P51570); experiment: qHTS Validation Assay for Inhibitors of Human Galactokinase (GALK) (AID 493189); also: 0% is about no effect
Chain of Galactokinase (Homo sapiens) (P51570 whole entry, looked up): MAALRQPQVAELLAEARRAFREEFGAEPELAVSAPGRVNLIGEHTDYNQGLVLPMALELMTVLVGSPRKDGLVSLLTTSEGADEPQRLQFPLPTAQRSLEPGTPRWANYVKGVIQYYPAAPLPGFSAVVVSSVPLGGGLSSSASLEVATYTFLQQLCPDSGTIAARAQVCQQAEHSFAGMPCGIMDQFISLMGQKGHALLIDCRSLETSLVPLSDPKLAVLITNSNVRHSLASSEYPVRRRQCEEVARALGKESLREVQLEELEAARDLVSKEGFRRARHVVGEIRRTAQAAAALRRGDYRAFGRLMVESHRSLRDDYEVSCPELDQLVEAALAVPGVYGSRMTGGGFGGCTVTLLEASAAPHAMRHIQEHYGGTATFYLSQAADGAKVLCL
Outline: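 Compounds were pin-transferred into ATP buffer, then GALK-galactose mix was added (final 5 nM enzyme, 100 uM galactose, 35 uM ATP). After 1 h at room temperature, remaining ATP was measured luminescently.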

[18] = Validation screen for small molecules that induce DNA re-replication in SW480 colon adenocarcinoma cells (AID 504364); also: 0% is about no effect
Outline: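 SW480 cells seeded at 250 per well were exposed to compound or DMSO for 48 hr at 37 C, 5% CO2, then stained with Hoechst for 40 min. DNA content per nucleus was imaged (405 nm ex, 500-530 nm em).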

[19] = molecular target: DNA dC->dU-editing enzyme APOBEC-3G (Homo sapiens) (UniProt Q9HC16); experiment: qHTS for inhibitors of Vif-A3G interactions: Validation (AID 588379); also: 0% is about no effect
Outline: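 HeLa cells stably expressing Vif and A3G-eYFP, 700 cells/well, incubated overnight at 37 deg C, then exposed to compound overnight at 37 deg C. Inhibition of Vif-mediated degradation read as increased yellow fluorescence (Ex 488/Em 500-530) by laser-scanning cytometry.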

[20] = molecular target: Voltage-gated inwardly rectifying potassium channel KCNH2 (Homo sapiens) (UniProt Q12809); experiment: qHTS Assay for Small Molecule Inhibitors of the Human hERG Channel Activity (AID 588834);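 also: top concentration of the series differs between compounds; % is scaled to controls: 0 for no effect and ±100 for the full control effect; lower thallium flux fluorescence means stronger hERG block; nearly all actives have a fitted effect of over 50% in size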
Chain of Voltage-gated inwardly rectifying potassium channel KCNH2 (Homo sapiens) (Q12809 whole entry, looked up): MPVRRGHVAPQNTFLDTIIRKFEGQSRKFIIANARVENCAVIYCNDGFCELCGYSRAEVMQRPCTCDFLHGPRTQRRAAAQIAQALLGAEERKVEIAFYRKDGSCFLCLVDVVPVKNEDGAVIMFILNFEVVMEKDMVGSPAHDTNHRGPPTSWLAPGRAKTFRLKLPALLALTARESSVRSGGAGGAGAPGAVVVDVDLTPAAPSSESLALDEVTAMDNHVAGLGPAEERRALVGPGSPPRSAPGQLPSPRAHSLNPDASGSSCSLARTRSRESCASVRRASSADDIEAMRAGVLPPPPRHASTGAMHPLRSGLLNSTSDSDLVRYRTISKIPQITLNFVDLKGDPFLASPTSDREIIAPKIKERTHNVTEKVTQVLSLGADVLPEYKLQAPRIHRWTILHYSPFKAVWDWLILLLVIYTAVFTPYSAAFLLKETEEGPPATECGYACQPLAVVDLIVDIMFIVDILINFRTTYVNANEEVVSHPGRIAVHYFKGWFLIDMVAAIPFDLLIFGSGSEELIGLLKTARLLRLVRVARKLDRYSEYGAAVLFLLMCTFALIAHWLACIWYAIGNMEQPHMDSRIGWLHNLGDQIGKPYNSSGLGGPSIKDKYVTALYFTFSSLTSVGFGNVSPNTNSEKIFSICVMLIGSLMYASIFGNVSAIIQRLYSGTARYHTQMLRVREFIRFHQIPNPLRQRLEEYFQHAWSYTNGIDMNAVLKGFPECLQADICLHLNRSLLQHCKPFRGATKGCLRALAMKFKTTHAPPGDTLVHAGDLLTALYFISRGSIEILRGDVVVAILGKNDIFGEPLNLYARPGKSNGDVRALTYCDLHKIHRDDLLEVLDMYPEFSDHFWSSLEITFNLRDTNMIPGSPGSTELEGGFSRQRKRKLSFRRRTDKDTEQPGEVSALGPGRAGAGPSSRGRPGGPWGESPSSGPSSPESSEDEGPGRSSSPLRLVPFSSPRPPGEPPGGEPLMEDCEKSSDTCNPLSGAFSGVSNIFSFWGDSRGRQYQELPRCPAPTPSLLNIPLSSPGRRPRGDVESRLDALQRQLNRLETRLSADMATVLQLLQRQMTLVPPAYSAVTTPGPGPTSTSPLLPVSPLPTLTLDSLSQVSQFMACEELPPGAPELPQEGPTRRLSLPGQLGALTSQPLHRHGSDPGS
Outline: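 Measured: FluxOR fluorescence after thallium stimulation in U2OS cells transduced with hERG by baculovirus. Compounds pre-incubated around 10 min; medium Opti-MEM with 2% FCS. AC50 from Hill equation.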

[21] = tested on: Zika virus NS2B-NS3 protease; experiment: Primary screen GU AMC qHTS for Zika virus inhibitors (AID 1347154);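 also: 0% = no-inhibitor control and -100% = no-enzyme control; nearly all actives have a fitted effect of over 70% in size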
Outline: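 Unlinked Zika NS2B hydrophilic domain/NS3 protease domain noncovalent complex (25 nM final) in 10 mM Tris-HCl pH 8.0, 0.01% Tween 20, with AMC peptide substrate. Fluorescence (ex 340, em 450 nm) change over 15 min, room temperature; percent inhibition fitted to 4-parameter Hill equation.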

Cc1cccc(C)c1NC(=O)C[N+](C)(C)C
inactive: Potency [1] | Potency [2] | Potency [3] | Potency [4] | Potency [5] | outcome [6] | outcome [7] | Potency [8] | Potency [9] | Potency [10] | Potency [11] | Potency [12] | Potency [13] | outcome [14] | outcome [15] | activation [16] -0.0625% | outcome [17] | outcome [18] | Potency [19] | Potency [20] | Potency [21]
